One test deals with Furin (Homo sapiens) (UniProt P09958). The experiment in a line: Furin counterscreen qHTS for Zika virus inhibitors (AID 1347149). Further: nearly all actives have a fitted effect of over 70% in size. Further: potency means the concentration at half of the fitted maximal effect.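 On activity change, negative = inhibition: purified recombinant full-length human furin enzyme at 5 nM; fluorescence gain from furin cutting a BOC-RVRR-AMC peptide substrate over 15 min; top concentration of the series differs between compounds; plate controls were no-inhibitor control for no effect and no-enzyme control for full effect.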 The procedure, abridged:
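Fluorogenic cleavage of BOC-RVRR-AMC (2 microM final, Km ~15 µM) was monitored (ex 340, em 450 nm) at 37C after 15 min RT preincubation of 5 nM furin with compounds in HEPES pH 7.0 buffer with CaCl2 and Triton X-100. Percent inhibition was fitted to a 4-parameter Hill curve.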
For orientation: A counterscreen serves to expose hits that act by an unwanted route or on another target.

Test [1] has as its system Zika virus NS2B-NS3 protease. Nature of the test: Primary screen GU AMC qHTS for Zika virus inhibitors (AID 1347154). Further: potency means the concentration at half of the fitted maximal effect; nearly all actives have a fitted effect of over 70% in size. The method in brief: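 Fluorogenic AMC-substrate cleavage by noncovalent NS2B-NS3 protease complex (25 nM, pH 8.0 Tris buffer with Tween 20) followed for 15 minutes at room temperature (~20% conversion). Percent inhibition from ex340/em450 signal change, fitted by 4-parameter Hill equation.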

Test [2] is described as follows: Confirmatory screen NINDS Rhodamine qHTS for Zika virus inhibitors (AID 1347161). Further: potency means the concentration at half of the fitted maximal effect; nearly all actives have a fitted effect of over 60% in size. The procedure, abridged: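 Each compound, titrated, sat 15 min with 25 nM linked protease before 1.5 microM Rhodamine110 substrate went in. Fluorescence gain over the next 15 min, in pH 8.0 Tris with Tween 20, gave Hill-fitted curves.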
(qHTS replaces the single test concentration by a dilution series.)

The test system of test [3] is Zika virus NS2B-NS3 protease (linked). Nature of the test: 384 well plate NINDS AMC confirmatory qHTS for Zika virus inhibitors (AID 1347163). Further: nearly all actives have a fitted effect of over 50% in size. Further: potency means the concentration at half of the fitted maximal effect.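 On activity change, negative = inhibition: linked protease at 5 30 or 60 nM final depending on run; fluorescence of AMC released from Ac-VKTGKR-AMC peptide cleaved by the protease; top concentration of the series differs between compounds; 0% = no-inhibitor control and -100% = no-enzyme control.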 The method in brief: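 Linked protease 5/30/60 nM final; cpds up to 1 mM final, ~15 min preinc. Substrate Ac-VKTGKR-AMC 30 microM final. RT, dark, 25 min; FI ex 355/em 460; normalized to no-enzyme/no-inhibitor ctrls.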
Test [4] is described as follows: Vero cells viability qHTS for Zika virus inhibitors (AID 1347167). Further: on the % scale 0 is the no-effect control and ±100 the full control effect. The method in brief:
(§1)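 Compounds were tested in concentration series on cells grown in DMEM containing 4% FBS. After 24 to 48 hours, cellular ATP was measured by luminescence with CellTiter Glo.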

Test [5] is described as follows: HepG2 cells viability qHTS for Zika virus inhibitors (AID 1347168). Further: on the % scale 0 is the no-effect control and ±100 the full control effect. The procedure, abridged: as §1
Test [6] is described as follows: Tertiary RLuc qRT-PCR qHTS assay for Zika virus inhibitors (AID 1347169). Further: top concentration of the series differs between compounds; on the % scale 0 is the no-effect control and ±100 the full control effect; nearly all actives have a fitted effect of over 55% in size. The procedure, abridged:
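Vero, 1,000 cells/well, o/n 37 C; cpd pinned in DMSO; ZIKV-RLuc Cambodian, MOI 1-2, 48-72 h 37 C; live-cell RLuc substrate, lum read at 1-1.5 h.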
A general note: Quantitative PCR measures a nucleic acid by following its amplification.

Test [7] is described as follows: Primary qHTS for small molecule stabilizers of the endoplasmic reticulum resident proteome: Secreted ER Calcium Modulated Protein (SERCaMP) assay (AID 1508630). Further: on the % scale 0 is the no-effect control and ±100 the full control effect. The procedure, abridged: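 GLuc-SERCaMP-expressing SH-SY5Y cells, pretreated 16 h with compound, are challenged with thapsigargin to empty ER calcium stores; after 4 h, coelenterazine is added directly to the medium and luminescence is imaged.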

The test system of test [8] is Zika virus NS2B-NS3 protease (linked construct). The experiment in a line: Confirmatory screen NINDS AMC qHTS for Zika virus inhibitors (AID 1347152). Further: nearly all actives have a fitted effect of over 70% in size. Further: potency means the concentration at half of the fitted maximal effect.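 On activity change, negative = inhibition: AMC fluorescence gain from cleaved Bz-Nle-KRR-AMC substrate over 15 min; top concentration of the series differs between compounds; 0% = no-inhibitor control and -100% = no-enzyme control.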 The method in brief:
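Enzyme (1 nM, linked construct) was preincubated with compound for 15 minutes at room temperature in 10 mM Tris-HCl pH 8.0 with 0.01% Tween 20. Bz-Nle-Lys-Arg-Arg-AMC was then added to 10 microM, and AMC fluorescence was recorded immediately and after 15 minutes.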

Test [9] deals with Zika virus NS2B-NS3 protease (unlinked complex). The experiment in a line: Confirmatory screen GU AMC qHTS for Zika virus inhibitors (AID 1347153). Further: nearly all actives have a fitted effect of over 70% in size.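 On Potency: enzyme at 25 nM with substrate at 10 µM below its Km of 18.3 µM; potency means the concentration at half of the fitted maximal effect.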 The procedure, abridged: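 Compounds were preincubated 15 min at room temperature with 25 nM noncovalent NS2B-NS3 protease at pH 8.0; AMC substrate added at 10 microM and 15-min fluorescence gain (340/450 nm) converted to percent inhibition, fitted 4-parameter.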

The target in test [10] is Cytochrome P450 3A4 (Homo sapiens) (UniProt P08684). The experiment in a line: qHTS Assay for Inhibitors and Substrates of Cytochrome P450 3A4 (AID 884). Further: on the % scale 0 is the no-effect control and ±100 the full control effect; nearly all actives have a fitted effect of over 50% in size. The method in brief:
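20 nM human CYP3A4 with 25 uM Luciferin-PPXE (at KM) in 200 mM KPO4, preincubated 10 min with compound; NADPH regeneration started a 60 min RT reaction. Luciferin detected by luminescence, normalized to 57 uM ketoconazole as full inhibition.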

A short description of test [11]: Confirmation and Secondary Assay for Modulators of Hemoglobin Beta Chain Splicing at IVS2 654 locus (AID 910).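 Further: HeLa cells stably carrying EGFP split by mutant beta-globin IVS2-654 intron; per-well total GFP intensity by laser scanning cytometry after 2-day treatment; % of control where 0% means no effect.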 The method in brief:
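Readout: per-well total peak green fluorescence (488 nm ex, 500–520 nm em) from objects 5–250 µm, reflecting correct splicing of an EGFP-654 reporter. Compounds were applied for 2 days at 37 °C to overnight-plated HeLa EGFP-654 cells; controls were DMSO and 500 nM IVS2-654 PNA.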

A short description of test [12]: Confirmation and Secondary Assay for Modulators of Hemoglobin Beta Chain Splicing at IVS2 705 locus (AID 930).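 Further: HeLa cells stably expressing the EGFP-705 splicing reporter; GFP fluorescence per well restored by corrected splicing of the IVS2-705 intron in EGFP; % of control where 0% means no effect.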 The procedure, abridged:
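HeLa EGFP-705 reporter; 500 cells/well, o/n 37C 5% CO2; cpd 2 d; 488 ex/500-520 em laser scan; total peak GFP intensity/well. Ref: 500 nM […] antisense PNA.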

Test [13] can be described thus: qHTS Assay for Lipid Storage Modulators (AID 1519; calls by dose curve; on activity change, negative = inhibition: on the % scale 0 is the no-effect control and ±100 the full control effect). Conditions: Drosophila S3 cells, BODIPY lipid droplet/cell ratio, laser cytometry, cells loaded with oleic acid. The method in brief: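 Cells seeded at 5,000 per well were treated with compounds over a concentration series and loaded with oleic acid (400 uM, as added). Lipid droplet fluorescence (488 nm excitation, 500-530 nm channel) was read by laser-scanning cytometry and normalized to 20 uM Triacsin C.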

Test [14] concerns the target Ubiquitin carboxyl-terminal hydrolase 1 (Homo sapiens) (UniProt O94782). Nature of the test: Inhibitors of USP1/UAF1: Pilot qHTS (AID 504865). Further: potency means the concentration at half of the fitted maximal effect; nearly all actives have a fitted effect of over 35% in size. The procedure, abridged:
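In 50mM HEPES pH 7.8 containing 0.5mM EDTA, 1mM TCEP, 0.1 mg/ml BSA and 0.01% Tween-20, 1nM USP1/UAF1 is exposed to compound for 15 min, then Ub-Rho (150nM final) is added and fluorescence is read over time.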

Test [15] is described as follows: ZIKV-mCherry secondary qHTS for Zika virus inhibitors (AID 1347158). Further: top concentration of the series differs between compounds. The procedure, abridged: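 Vero cells, 5,000/well, plated overnight at 37 °C, then compound added and infected with recombinant ZIKV-mCherry at MOI 1 for 48-72 h. PFA-fixed, Hoechst nuclear stain, high-content imaging; cells with mCherry intensity above 450 RFU scored infected, reported as percent infection.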

Test [16] concerns Zika virus NS2B-NS3 protease (linked construct). Nature of the test: 384 well plate NINDS Rhodamine confirmatory qHTS for Zika virus inhibitors (AID 1347164).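 Further: fluorescence from protease cleavage of Ac-LKRR-rhodamine 110 substrate; potency means the concentration at half of the fitted maximal effect; nearly all actives have a fitted effect of over 65% in size.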 The method in brief: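 Enzyme (final 5/30/60 nM) + cpd (DMSO), ~15 min; add Ac-LKRR-Rd 10 microM final; 25 min RT, dark; FI ex 485/em 538; normalized to no-enzyme, no-inhibitor ctrls; aprotinin intraplate ctrl.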
A short description of test [17]: Confirmatory screen GU Rhodamine qHTS for Zika virus inhibitors qHTS (AID 1347157). The procedure, abridged:
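A qHTS format was used, with compound concentrations ranging up to 114 microM. Each compound was preincubated with 25 nM NS2B-NS3 protease, and the substrate was then added at 1.5 microM. Curves were fitted with a 4-parameter Hill model.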

Records with an inconclusive call do not appear. Activity calls are given as the source filed them. Unless noted, the call rests on the fitted dose curve; in most records, active means well fitted curve in the direction sought with a large enough effect; inconclusive means small, poorly fitted or top-dose-only effect, or another doubt; inactive means no such curve, though single readings can be large; an effect the other way counts as inactive or inconclusive.

Experimental findings from PubChem BioAssay (NCATS) are described below.

Sequence of Furin (Homo sapiens) (P09958 whole entry, looked up): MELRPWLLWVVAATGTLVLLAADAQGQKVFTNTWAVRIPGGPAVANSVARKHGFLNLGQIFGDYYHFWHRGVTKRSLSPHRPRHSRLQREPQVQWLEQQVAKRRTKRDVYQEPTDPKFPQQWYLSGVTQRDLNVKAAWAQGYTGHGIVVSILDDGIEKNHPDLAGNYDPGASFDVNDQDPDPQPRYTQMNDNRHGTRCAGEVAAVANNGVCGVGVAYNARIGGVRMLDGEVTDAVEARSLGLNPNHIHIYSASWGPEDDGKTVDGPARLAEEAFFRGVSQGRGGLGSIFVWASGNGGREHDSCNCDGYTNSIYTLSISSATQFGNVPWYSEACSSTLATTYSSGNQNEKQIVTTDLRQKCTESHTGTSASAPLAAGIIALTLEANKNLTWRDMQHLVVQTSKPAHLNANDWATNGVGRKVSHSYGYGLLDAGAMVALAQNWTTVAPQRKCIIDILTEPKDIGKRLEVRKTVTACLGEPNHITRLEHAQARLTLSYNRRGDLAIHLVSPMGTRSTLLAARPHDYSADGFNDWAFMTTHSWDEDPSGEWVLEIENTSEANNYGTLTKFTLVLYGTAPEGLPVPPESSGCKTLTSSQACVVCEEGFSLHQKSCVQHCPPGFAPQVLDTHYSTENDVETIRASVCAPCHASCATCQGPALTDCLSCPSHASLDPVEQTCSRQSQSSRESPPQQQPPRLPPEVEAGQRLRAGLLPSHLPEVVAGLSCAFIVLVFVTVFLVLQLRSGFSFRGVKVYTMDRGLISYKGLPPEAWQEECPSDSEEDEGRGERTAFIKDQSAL
Sequence of Cytochrome P450 3A4 (Homo sapiens) (P08684 whole entry, looked up): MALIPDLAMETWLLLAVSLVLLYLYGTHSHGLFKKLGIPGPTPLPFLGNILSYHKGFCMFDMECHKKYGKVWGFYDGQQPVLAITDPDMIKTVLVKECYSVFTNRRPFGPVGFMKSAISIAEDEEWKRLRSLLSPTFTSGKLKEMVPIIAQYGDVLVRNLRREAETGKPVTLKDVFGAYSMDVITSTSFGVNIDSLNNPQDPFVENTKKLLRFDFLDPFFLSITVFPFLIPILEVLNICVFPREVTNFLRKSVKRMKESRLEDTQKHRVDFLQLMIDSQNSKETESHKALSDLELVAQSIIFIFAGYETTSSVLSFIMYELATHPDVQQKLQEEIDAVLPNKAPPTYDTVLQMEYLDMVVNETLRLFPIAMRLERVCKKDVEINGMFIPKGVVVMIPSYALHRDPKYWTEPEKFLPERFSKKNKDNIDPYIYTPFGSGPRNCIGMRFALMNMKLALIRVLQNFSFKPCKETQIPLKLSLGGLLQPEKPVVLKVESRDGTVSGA
Sequence of Ubiquitin carboxyl-terminal hydrolase 1 (Homo sapiens) (O94782 whole entry, looked up): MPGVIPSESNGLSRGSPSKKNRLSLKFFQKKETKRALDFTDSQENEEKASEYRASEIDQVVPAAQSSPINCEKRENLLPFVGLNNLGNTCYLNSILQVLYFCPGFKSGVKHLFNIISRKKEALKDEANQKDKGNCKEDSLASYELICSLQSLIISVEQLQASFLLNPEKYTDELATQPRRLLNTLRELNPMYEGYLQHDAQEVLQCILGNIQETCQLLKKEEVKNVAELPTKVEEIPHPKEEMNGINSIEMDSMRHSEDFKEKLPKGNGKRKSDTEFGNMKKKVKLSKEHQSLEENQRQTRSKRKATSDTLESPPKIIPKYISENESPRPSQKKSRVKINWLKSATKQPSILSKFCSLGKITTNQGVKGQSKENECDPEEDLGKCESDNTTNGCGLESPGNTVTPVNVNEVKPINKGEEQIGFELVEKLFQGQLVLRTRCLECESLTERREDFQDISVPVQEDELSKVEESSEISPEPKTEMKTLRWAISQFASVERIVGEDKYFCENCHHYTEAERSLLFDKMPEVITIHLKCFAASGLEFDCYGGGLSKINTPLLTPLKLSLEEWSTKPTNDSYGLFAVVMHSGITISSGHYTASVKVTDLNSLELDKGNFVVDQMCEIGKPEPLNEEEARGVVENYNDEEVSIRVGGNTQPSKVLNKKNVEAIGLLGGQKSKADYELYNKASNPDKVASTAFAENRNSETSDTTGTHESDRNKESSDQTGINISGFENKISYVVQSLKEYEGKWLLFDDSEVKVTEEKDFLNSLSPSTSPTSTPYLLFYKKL

For the compound `CC1(C(=O)O)NCCc2cc(O)c(O)cc21` (stereo not given), the Potency is 24.1 µM (active) with Furin (Homo sapiens), 10.6 µM (active) in test [1] and 27.8 µM (active) in [2]. The Potency entry in test [3], in test [4], in test [5], in test [6] and in test [7] was “inactive” in each case.
As for `CCN(CC)c1ccc(/C=N/NC(=O)c2ccc(O)cc2)cc1`, the Potency with Furin (Homo sapiens) was 24.1 µM (active). The Potency result in [8], in test [4], in [5], in test [6] and in test [7] was “inactive” throughout.
On to `O=C(O)c1ccc(-c2ccc(C(F)(F)F)cc2)cc1`, for which the Potency result (in the test with Furin (Homo sapiens); in [8]; in test [9]; in [6]) was “inactive” each time.
As for `O=C(OC1Cc2c(O)cc(O)cc2OC1c1cc(O)c(O)c(O)c1-c1c(C2Oc3cc(O)cc(O)c3CC2O)cc(O)c(O)c1O)c1cc(O)c(O)c(O)c1` (stereo not given), the Potency result in test [10], in [15] and in test [6] was “inactive” throughout. In addition, the compound was classed as inactive in test [11] and in test [12]. Further, the activity change, negative = inhibition in [13] (at 57.5 µM (top of the series)) is 6.85% (inactive). Further, the max response in test [13] (measured here: cell count channel max response) amounted to 18.1%; in test [13] (measured here: lipid channel max response), 26.1%. In addition, the Potency in test [14] was 44.7 µM (active); with Furin (Homo sapiens) it was 17.5 µM (active); in [9], 44.1 µM (active); in [3] it was 22.4 µM (active); in test [16], 17.8 µM (active).
Turning to `O=C(O)c1ccc(-c2ccc(OC(F)(F)F)cc2)cc1`, the Potency result (with Furin (Homo sapiens); in test [8]; in [9]; in [6]) was “inactive” throughout.
Take `Cc1ccc2c(=O)c3ccccc3n(CCCN)c2c1C`: the Potency in the test with Furin (Homo sapiens) is 24.1 µM (active); in test [1], 21.2 µM (active). Also, the Potency entry in [9], in test [4] and in [7] was “inactive” each time.
In the case of `Cc1ccc(NC(=O)c2ccc3c(O)c(S(=O)(=O)c4ccc(Cl)cc4)c(=O)[nH]c3c2)cc1`, the Potency entry (in the test with Furin (Homo sapiens); in [15]; in test [6]) was “inactive” throughout. Further, the Potency in test [17] is 22.4 µM (active); in test [2], 6.31 µM (active); in test [3], 251 µM (active); in test [16] it was 35.5 µM (active).
As to `Clc1nc2n[nH]nc2nc1Cl`, the Potency in the test with Furin (Homo sapiens) is 39.8 µM (active); in test [8] it was 22.4 µM (active). Also, in test [15], the Potency result is “inactive”.
